Measurements taken from publication PMC7862700, “An all-to-all approach to the identification of sequence-specific readers for epigenetic DNA modifications on cytosine”.

Key:
Assay in all cases: DAPPL (digital affinity profiling via proximity ligation, sequencing); 10 mM Tris-HCl pH 7.5, 50 mM NaCl, 1 mM DTT, 4% glycerol, room temperature, 30 min; GST-TFs on glutathione beads, 16-mer random dsDNA library, 0.1% formaldehyde crosslink after washing; high values mean tight binding
FLI1 = biological target: T1, FLI1 (Homo sapiens, UniProt Q01543 1-452); details: protein: recombinant; tags: N-terminal GST; dsDNA, one strand shown
T1 sequence: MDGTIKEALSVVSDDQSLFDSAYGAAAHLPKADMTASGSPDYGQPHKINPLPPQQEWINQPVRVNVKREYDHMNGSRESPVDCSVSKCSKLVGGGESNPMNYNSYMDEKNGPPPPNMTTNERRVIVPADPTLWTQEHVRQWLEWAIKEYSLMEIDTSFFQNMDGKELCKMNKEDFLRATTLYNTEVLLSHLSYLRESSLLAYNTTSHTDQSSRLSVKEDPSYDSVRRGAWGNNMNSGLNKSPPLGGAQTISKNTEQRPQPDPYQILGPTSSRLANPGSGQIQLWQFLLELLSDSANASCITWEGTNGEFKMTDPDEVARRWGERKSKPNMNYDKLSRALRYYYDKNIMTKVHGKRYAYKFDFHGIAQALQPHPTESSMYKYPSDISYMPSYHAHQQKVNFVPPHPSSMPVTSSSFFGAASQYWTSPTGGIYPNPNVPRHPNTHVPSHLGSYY
In short: (§1)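 Each value of binding signal is a hexamer's read frequency for a factor divided by the same hexamer's frequency in the tag-only sample. Barcoded, bead-captured GST fusions of human transcription factors made in yeast were pooled with that sample and incubated with 200 nmole of a random double-stranded 16-mer DNA library in Tris/NaCl/DTT/glycerol buffer at room temperature for 30 min. Washing, 0.1% formaldehyde crosslinking, proximity ligation, PCR and Illumina NextSeq500 sequencing followed.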

ELK1 = biological target: T2, ELK1 (Homo sapiens, UniProt P19419 1-428); details: protein: recombinant; tags: N-terminal GST; dsDNA, one strand shown
T2 sequence: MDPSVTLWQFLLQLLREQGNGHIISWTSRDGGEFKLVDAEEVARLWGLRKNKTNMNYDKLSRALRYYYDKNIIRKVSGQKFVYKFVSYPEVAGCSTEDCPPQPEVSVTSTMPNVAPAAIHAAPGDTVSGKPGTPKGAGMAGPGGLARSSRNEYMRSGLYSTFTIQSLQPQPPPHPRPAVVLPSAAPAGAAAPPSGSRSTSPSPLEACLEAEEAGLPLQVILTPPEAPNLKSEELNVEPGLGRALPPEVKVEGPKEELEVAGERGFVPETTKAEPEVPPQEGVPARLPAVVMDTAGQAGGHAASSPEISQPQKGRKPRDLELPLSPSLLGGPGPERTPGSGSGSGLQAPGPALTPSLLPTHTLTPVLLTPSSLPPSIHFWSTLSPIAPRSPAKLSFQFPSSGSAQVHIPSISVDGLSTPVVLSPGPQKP
In short: as §1

GABPA = biological target: T3, GABPA (Homo sapiens, UniProt Q06546 1-454); details: protein: recombinant; tags: N-terminal GST; dsDNA, one strand shown
T3 sequence: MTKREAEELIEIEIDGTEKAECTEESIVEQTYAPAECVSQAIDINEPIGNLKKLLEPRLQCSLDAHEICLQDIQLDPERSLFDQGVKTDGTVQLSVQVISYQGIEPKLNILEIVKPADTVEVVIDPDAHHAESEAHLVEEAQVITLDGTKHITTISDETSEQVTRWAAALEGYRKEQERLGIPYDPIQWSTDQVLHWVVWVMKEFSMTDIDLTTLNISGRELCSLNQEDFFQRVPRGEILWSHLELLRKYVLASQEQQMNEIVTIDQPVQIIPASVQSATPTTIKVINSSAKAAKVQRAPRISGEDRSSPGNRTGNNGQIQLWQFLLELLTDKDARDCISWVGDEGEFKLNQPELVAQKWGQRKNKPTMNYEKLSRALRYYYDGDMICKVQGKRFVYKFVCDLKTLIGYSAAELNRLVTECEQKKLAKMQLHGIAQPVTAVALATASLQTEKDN
In short: as §1

ERG = biological target: T4, ERG (Homo sapiens, UniProt P11308 1-479); details: protein: recombinant; tags: N-terminal GST; dsDNA, one strand shown
T4 sequence: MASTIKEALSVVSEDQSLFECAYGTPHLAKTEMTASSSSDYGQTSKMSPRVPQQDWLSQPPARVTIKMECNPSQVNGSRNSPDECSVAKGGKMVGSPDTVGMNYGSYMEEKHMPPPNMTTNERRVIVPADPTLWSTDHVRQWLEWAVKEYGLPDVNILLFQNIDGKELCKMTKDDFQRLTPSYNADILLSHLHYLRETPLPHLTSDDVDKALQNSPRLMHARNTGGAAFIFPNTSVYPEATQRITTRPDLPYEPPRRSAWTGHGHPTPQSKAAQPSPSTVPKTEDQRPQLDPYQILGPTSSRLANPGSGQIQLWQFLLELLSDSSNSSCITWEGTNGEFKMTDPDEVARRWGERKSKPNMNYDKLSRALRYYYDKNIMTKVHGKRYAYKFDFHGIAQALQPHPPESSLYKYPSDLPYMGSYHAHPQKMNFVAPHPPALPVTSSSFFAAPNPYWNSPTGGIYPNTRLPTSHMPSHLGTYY
In short: as §1

ELF1 = ELF1 (Homo sapiens, UniProt P32519 1-619); details: protein: recombinant; tags: N-terminal GST; dsDNA, one strand shown
Sequence of ELF1 (P32519 whole entry): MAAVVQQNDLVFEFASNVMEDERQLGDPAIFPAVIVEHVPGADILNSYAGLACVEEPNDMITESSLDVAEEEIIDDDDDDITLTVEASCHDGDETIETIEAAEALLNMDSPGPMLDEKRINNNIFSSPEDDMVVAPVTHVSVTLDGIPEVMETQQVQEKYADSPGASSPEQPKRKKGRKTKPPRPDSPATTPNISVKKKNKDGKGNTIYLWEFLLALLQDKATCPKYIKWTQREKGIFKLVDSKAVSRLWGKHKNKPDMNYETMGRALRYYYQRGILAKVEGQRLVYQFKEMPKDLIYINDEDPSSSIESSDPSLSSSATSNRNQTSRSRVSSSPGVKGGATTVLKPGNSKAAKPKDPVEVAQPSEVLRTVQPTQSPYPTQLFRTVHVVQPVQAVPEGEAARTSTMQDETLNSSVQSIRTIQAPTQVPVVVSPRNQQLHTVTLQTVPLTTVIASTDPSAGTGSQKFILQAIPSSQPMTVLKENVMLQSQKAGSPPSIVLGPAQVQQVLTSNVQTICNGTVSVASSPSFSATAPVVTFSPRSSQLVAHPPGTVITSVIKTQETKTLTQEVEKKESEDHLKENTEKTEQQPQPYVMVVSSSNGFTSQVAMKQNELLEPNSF
In short: as §1

EHF = biological target: T5, EHF (Homo sapiens, UniProt Q9NZC4 1-300); details: protein: recombinant; tags: N-terminal GST; dsDNA, one strand shown
T5 sequence: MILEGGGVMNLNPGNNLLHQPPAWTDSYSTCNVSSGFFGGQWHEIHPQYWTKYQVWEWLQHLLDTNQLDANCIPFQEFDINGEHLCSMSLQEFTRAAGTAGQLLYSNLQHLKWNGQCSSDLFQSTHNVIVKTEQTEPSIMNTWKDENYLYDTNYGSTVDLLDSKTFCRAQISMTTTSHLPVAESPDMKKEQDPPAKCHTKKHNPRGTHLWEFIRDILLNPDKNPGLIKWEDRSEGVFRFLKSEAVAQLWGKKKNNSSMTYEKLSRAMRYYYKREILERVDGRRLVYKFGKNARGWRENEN
In short: as §1

SPI1 = SPI1 (Homo sapiens, UniProt P17947 1-270); details: protein: recombinant; tags: N-terminal GST; dsDNA, one strand shown
In short: as §1

SPIB = SPIB (Homo sapiens, UniProt Q01892 1-262); details: protein: recombinant; tags: N-terminal GST; dsDNA, one strand shown
Sequence of SPIB (Q01892 whole entry): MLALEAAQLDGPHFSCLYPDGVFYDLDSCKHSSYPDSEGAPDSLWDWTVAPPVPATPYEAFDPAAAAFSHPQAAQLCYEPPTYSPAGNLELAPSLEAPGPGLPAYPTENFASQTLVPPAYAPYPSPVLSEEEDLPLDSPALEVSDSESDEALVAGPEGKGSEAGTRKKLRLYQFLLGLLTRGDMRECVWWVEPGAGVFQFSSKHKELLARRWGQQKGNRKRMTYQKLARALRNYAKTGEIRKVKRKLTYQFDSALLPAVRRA
In short: as §1

ELK3 = biological target: T6, ELK3 (Homo sapiens, UniProt P41970 1-407); details: protein: recombinant; tags: N-terminal GST; dsDNA, one strand shown
T6 sequence: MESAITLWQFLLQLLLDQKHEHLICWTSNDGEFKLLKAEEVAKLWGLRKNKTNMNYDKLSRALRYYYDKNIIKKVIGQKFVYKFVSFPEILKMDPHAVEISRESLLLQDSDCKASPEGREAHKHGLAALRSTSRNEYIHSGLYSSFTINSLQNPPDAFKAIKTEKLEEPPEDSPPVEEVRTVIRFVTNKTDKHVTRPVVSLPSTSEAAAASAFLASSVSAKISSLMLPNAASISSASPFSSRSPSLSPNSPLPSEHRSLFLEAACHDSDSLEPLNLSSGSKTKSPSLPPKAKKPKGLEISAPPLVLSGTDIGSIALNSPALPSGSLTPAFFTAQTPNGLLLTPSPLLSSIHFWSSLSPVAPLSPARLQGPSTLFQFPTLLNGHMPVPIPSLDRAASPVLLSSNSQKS
In short: as §1

FEV = biological target: T7, FEV (Homo sapiens, UniProt Q99581 1-238); details: protein: recombinant; tags: N-terminal GST; dsDNA, one strand shown
T7 sequence: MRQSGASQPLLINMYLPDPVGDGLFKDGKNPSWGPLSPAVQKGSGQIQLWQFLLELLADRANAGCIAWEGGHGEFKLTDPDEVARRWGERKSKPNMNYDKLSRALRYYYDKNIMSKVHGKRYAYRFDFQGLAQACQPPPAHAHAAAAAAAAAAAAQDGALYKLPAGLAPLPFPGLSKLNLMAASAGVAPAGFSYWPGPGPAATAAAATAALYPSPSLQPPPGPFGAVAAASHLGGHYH
In short: as §1

ETV5 = ETV5 (Homo sapiens, UniProt P41161 1-510); details: protein: recombinant; tags: N-terminal GST; dsDNA, one strand shown
Sequence of ETV5 (P41161 whole entry): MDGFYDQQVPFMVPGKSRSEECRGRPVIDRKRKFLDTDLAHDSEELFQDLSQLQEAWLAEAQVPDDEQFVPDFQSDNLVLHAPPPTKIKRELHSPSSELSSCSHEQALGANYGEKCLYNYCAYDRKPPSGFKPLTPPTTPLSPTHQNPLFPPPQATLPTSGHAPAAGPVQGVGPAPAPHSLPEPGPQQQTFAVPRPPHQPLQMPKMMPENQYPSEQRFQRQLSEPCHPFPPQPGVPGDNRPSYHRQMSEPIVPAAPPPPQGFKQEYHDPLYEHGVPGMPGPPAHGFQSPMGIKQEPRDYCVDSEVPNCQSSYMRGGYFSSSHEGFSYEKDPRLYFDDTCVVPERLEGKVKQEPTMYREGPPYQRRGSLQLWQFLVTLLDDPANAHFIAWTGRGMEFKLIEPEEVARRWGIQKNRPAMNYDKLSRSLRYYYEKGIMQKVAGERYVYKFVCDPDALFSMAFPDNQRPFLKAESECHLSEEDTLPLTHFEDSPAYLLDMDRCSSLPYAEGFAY
In short: as §1

HSF1 = HSF1 (Homo sapiens, UniProt Q00613 1-529); details: protein: recombinant; tags: N-terminal GST; chain copies: 3; dsDNA, one strand shown
Sequence of HSF1 (Q00613 whole entry): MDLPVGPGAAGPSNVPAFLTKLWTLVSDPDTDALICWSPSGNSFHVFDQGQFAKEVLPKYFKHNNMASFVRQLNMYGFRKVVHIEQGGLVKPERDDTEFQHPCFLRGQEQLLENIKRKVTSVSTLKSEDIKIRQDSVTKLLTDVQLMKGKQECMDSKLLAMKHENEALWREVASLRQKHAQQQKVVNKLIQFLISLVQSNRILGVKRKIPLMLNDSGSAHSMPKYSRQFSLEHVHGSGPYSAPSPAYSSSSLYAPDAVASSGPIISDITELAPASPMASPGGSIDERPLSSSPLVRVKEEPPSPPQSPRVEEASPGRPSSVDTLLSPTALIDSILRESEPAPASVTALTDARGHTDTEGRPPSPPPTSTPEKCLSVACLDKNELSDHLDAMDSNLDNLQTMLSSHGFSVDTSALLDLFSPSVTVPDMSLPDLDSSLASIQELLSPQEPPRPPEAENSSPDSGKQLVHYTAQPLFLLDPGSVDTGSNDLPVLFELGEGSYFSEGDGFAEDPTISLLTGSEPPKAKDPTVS
In short: as §1

SPIC = biological target: T8, SPIC (Homo sapiens, UniProt Q8N5J4 1-248); details: protein: recombinant; tags: N-terminal GST; dsDNA, one strand shown
T8 sequence: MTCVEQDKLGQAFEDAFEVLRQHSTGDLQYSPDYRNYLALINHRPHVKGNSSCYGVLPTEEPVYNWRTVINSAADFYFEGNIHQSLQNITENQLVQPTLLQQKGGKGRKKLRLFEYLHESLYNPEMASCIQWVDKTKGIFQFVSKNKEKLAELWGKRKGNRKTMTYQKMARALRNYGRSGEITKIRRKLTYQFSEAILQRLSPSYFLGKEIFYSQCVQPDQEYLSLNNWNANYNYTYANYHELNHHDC
In short: as §1

ELF4 = ELF4 (Homo sapiens, UniProt Q99607 1-663); details: protein: recombinant; tags: N-terminal GST; dsDNA, one strand shown
Sequence of ELF4 (Q99607 whole entry): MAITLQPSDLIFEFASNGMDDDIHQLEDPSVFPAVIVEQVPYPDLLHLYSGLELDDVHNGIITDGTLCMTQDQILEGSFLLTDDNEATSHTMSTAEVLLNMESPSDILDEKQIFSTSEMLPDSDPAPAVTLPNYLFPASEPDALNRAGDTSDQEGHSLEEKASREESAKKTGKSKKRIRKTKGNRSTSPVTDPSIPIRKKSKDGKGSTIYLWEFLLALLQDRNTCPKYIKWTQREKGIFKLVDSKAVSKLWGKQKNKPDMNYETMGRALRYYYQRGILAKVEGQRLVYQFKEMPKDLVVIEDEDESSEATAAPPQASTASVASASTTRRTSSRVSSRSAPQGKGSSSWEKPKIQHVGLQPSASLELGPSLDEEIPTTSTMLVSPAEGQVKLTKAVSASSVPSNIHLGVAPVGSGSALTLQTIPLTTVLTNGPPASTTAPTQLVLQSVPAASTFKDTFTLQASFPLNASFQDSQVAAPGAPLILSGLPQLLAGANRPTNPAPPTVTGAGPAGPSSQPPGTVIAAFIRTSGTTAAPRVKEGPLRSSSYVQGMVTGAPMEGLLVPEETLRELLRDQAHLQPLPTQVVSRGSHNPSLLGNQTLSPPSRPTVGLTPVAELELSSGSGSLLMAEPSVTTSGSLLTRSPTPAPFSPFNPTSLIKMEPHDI
In short: as §1

ELK4 = biological target: T9, ELK4 (Homo sapiens, UniProt P28324-2 1-405); details: protein: recombinant; tags: N-terminal GST; dsDNA, one strand shown
T9 sequence: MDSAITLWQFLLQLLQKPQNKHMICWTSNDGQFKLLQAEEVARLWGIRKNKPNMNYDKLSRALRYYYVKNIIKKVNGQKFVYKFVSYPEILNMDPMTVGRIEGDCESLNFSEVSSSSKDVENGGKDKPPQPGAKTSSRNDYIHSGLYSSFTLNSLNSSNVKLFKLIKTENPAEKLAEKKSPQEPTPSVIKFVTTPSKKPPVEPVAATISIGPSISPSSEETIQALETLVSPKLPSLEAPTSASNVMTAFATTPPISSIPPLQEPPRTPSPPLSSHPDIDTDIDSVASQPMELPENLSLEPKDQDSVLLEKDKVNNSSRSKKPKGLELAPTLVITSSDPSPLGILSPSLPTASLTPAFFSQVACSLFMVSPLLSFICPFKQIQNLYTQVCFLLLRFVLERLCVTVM
In short: as §1

ETV2 = biological target: T10, ETV2 (Homo sapiens, UniProt O00321 1-342); details: protein: recombinant; tags: N-terminal GST; dsDNA, one strand shown
T10 sequence: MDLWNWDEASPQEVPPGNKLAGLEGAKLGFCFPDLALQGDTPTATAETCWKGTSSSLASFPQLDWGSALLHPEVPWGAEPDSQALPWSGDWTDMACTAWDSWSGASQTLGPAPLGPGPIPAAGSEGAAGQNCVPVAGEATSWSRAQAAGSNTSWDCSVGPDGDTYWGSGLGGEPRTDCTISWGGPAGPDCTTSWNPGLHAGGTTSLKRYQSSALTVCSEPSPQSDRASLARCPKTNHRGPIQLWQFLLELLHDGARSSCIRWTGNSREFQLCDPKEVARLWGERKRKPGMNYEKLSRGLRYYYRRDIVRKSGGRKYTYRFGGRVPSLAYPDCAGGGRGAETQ
In short: as §1

ELF3 = biological target: T11, ELF3 (Homo sapiens, UniProt P78545 1-371); details: protein: recombinant; tags: N-terminal GST; dsDNA, one strand shown
T11 sequence: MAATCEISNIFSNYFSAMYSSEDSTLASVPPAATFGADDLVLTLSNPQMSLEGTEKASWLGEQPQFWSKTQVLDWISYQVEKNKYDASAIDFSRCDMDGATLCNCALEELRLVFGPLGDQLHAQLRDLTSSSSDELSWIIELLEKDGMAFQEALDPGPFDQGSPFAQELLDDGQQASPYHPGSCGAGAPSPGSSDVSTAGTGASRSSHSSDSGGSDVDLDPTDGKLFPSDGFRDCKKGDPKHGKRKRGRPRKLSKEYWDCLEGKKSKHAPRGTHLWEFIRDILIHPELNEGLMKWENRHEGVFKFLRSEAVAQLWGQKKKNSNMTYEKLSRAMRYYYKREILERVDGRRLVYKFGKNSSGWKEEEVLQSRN
In short: as §1

CRX = CRX (Homo sapiens, UniProt O43186 1-299); details: protein: recombinant; tags: N-terminal GST; dsDNA, one strand shown
Sequence of CRX (O43186 whole entry): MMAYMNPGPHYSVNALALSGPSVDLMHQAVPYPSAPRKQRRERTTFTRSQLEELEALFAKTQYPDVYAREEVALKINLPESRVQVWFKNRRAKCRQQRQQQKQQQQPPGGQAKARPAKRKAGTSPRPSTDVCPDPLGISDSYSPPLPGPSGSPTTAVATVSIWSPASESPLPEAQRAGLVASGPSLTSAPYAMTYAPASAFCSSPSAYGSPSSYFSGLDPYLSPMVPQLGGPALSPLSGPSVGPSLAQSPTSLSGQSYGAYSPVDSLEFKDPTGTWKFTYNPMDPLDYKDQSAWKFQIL
In short: as §1

ETV1 = ETV1 (Homo sapiens, UniProt P50549 1-477); details: protein: recombinant; tags: N-terminal GST; dsDNA, one strand shown
Sequence of ETV1 (P50549 whole entry): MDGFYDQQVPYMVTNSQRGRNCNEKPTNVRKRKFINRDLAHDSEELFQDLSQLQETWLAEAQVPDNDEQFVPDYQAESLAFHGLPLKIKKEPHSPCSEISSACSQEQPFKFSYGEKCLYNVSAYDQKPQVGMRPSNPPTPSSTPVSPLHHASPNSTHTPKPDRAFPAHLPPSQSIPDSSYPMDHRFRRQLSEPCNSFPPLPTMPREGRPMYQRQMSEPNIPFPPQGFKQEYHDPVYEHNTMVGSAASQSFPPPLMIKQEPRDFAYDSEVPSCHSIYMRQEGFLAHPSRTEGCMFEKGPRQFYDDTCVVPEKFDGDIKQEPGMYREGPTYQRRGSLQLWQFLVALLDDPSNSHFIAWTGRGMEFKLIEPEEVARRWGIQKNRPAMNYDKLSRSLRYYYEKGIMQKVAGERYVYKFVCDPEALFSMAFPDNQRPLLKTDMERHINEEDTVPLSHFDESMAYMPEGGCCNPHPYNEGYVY
In short: as §1

In the case of CTTTAT, the binding signal (FLI1) is reported as 1.19 fold enrichment (6-mer frequency, TF over GST control), the binding signal (ELK1) is reported as 1.19 fold enrichment (6-mer frequency, TF over GST control) and the binding signal (GABPA) is reported as 1.18 fold enrichment (6-mer frequency, TF over GST control). The binding signal (ERG) was 1.16 fold enrichment (6-mer frequency, TF over GST control), the binding signal (ELF1) was 1.17 fold enrichment (6-mer frequency, TF over GST control) and the binding signal (EHF) was 1.34 fold enrichment (6-mer frequency, TF over GST control). For the same sequence, the binding signal (SPI1) was 1.25 fold enrichment (6-mer frequency, TF over GST control), the binding signal (SPIB) was 1.19 fold enrichment (6-mer frequency, TF over GST control) and the binding signal (ELK3) was 1.25 fold enrichment (6-mer frequency, TF over GST control). For the same sequence, the binding signal (FEV) was 1.17 fold enrichment (6-mer frequency, TF over GST control), the binding signal (ETV5) was 1.21 fold enrichment (6-mer frequency, TF over GST control) and the binding signal (HSF1) was 1.23 fold enrichment (6-mer frequency, TF over GST control). The binding signal (SPIC) was 1.21 fold enrichment (6-mer frequency, TF over GST control), the binding signal (ELF4) was 1.19 fold enrichment (6-mer frequency, TF over GST control) and the binding signal (ELK4) was 1.29 fold enrichment (6-mer frequency, TF over GST control). The binding signal (ETV2) was 1.29 fold enrichment (6-mer frequency, TF over GST control), the binding signal (ELF3) was 1.21 fold enrichment (6-mer frequency, TF over GST control) and the binding signal (CRX) was 1.65 fold enrichment (6-mer frequency, TF over GST control). The binding signal (ETV1) was 1.22 fold enrichment (6-mer frequency, TF over GST control).
